Screening data as filed in PubChem.
Shown are actives, neighbours in structure and some others; about 12% of the full set was active somewhere.
G9a inh = G9a (human) methyltransferase inhibition. Q96KQ7. G9a H3K9 monomethylation, AlphaScreen, 2 h. Potency, µM (series often up to 102 µM), actives largely listed as inhibitors. 8.8% of 350,000 active. AID 504332; further: nearly all actives have a fitted effect of over 75% in size
Target sequence (Q96KQ7 913-1193 limits assumed): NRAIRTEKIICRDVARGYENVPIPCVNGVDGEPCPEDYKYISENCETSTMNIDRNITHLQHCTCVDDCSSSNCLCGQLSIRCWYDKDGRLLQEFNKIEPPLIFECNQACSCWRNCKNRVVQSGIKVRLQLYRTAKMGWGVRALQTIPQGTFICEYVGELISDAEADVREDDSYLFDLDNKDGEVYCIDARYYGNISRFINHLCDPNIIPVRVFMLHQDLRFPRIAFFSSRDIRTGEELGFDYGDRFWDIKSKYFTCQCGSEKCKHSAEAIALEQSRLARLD
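Using a bead-based AlphaScreen, monomethylated H3K9 product from 2 h room-temperature reactions (G9a 20 nM, peptide 500 nM, SAM 20 uM) was detected with 0.5 ug/mL rabbit anti-H3K9me1 antibody.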
HP1b chromo inh = HP1-beta chromodomain-methylated histone interaction inhibition. P83916. AlphaScreen HP1-beta / biotin-H3K9me3 peptide binding. Potency, µM (highest dose often 114 µM), most hits filed as inhibitors. 0.56% of 390,000 active; further: nearly all actives have a fitted effect of over 70% in size
Target sequence (P83916 whole entry, looked up): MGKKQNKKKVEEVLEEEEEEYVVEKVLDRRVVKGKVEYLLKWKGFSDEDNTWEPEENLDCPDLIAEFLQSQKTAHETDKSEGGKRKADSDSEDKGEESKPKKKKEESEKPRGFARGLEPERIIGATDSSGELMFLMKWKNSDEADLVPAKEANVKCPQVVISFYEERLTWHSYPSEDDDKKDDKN
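AlphaScreen: HP1-beta (50 nM) preformed 30 min with biotin-H3(1-18)K9me3 peptide (50 nM) in PBS pH 7.4, 0.01% Tween-20. Compound added for 30 min at RT, then streptavidin donor/nickel chelate acceptor beads (10 ug/mL) for 30 min.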
Sfp inh = inhibitors of Bacillus subtilis Sfp phosphopantetheinyl transferase | Q9F4F7 | Biochemical Sfp PPTase activity, qHTS | Potency, µM, usual class: inhibitors | 3.5% of 310,000 active | AID 1490;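 further: the enzyme is Sfp with the accession as filed and its product quenches rhodamine fluorescence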
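After 15 min at room temperature with compound, 15 nM Sfp received 5 uM rhodamine-CoA plus 12.5 uM BHQ-2-ybbR (50 mM Hepes pH 7.6, 10 mM MgCl2). Rate came from the fluorescence difference over 30 min, ex 525/em 598 nm.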
JMJD2A Tudor inh = JMJD2A Tudor domain (human) inhibition | AID 504339 | Potency, µM (top dose mostly 114 µM), actives largely listed as inhibitors | AlphaScreen JMJD2A-Tudor / H3K4me3 peptide binding | 4.4% of 390,000 active | O75164; further: nearly all actives have a fitted effect of over 50% in size
L3MBTL1 block = inhibitors of human L3MBTL1; Q9Y468; AlphaScreen L3MBTL1–H3K9me1 peptide binding; Potency, µM (titrated, usually from 57.1 µM), actives largely listed as inhibitors; 0.66% of 230,000 active; AID 485360; further: nearly all actives have a fitted effect of over 60% in size
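Displacement of a biotinylated histone H3(1-15) peptide monomethylated at Lys9 (75 nM) from L3MBTL1 (50 nM) was measured by AlphaScreen after a 30 min room-temperature compound incubation; cefsulodin titration served as intraplate control.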
BAZ2B inh = blocks human BAZ2B; Q9UIF8; AlphaScreen BAZ2B-H3K14Ac peptide displacement; Potency, µM (series often up to 114 µM), most hits filed as inhibitors; 4.4% of 360,000 active; AID 504333; further: nearly all actives have a fitted effect of over 60% in size
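In this displacement format the biotinylated H3(5-23) peptide acetylated at Lys14 serves as ligand at 50 nM, with BAZ2B at 50 nM in PBS pH 7.4 containing 0.01% Tween-20. Donor and acceptor beads are 10 ug/mL final.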
Each line names hits and unclear results; the compound was inactive in the other large screens. The call rests on the fitted dose curve; in most records, active means well fitted curve in the direction sought with a large enough effect; inconclusive means small, poorly fitted or top-dose-only effect, or another doubt; inactive means no such curve, though single readings can be large; an effect the other way counts as inactive or inconclusive.

Cc1ccc(CSc2nnc(-c3ccncc3)n2C)cc1	JMJD2A Tudor inh 89.1µM, BAZ2B inh inconclusive (no result: L3MBTL1 block)
COc1ccccc1N1CCN(C(CNC(=O)C(=O)NCCc2ccccc2)c2cccnc2)CC1 (configuration not stated)	G9a inh 5.6µM, HP1b chromo inh 20µM, JMJD2A Tudor inh 11µM, BAZ2B inh 40µM (no result: Sfp inh, L3MBTL1 block)
COC(=O)c1c(NC(=S)Nc2cc(OC)c(Cl)cc2OC)sc2c1CCCCC2	Sfp inh inconclusive, JMJD2A Tudor inh 50.1µM
CC(=O)NCCNC(=O)CCCc1nnc2n(C)c(=O)c3sccc3n12	none (no result: Sfp inh, L3MBTL1 block)
Cc1nnc(SCc2cc(=O)n3c(C)cccc3n2)s1	none (no result: Sfp inh, L3MBTL1 block)
COCCCNC(=O)c1oc2ccc(S(=O)(=O)N3CCOCC3)cc2c1C	JMJD2A Tudor inh 89.1µM (no result: L3MBTL1 block)
COc1ccc(-c2csc(NC(=O)c3ccccc3NS(=O)(=O)c3ccc(C)cc3)n2)cc1	G9a inh inconclusive, HP1b chromo inh inconclusive, JMJD2A Tudor inh inconclusive, BAZ2B inh 35.5µM
COc1ccc(Cl)cc1Nc1nc(N)c2ccccc2n1	G9a inh 79.4µM
CN1C(=O)C(O)(CC(=O)/C=C/c2ccco2)c2ccccc21 (configuration not stated)	G9a inh inconclusive, Sfp inh 25.1µM
CNc1cc(N2CCCCCC2)ccc1[N+](=O)[O-]	HP1b chromo inh inconclusive, JMJD2A Tudor inh inconclusive, BAZ2B inh inconclusive
CC(C)(C)OC(=O)N1CCC(c2c(C(=O)NCCN3CCOCC3)cnn2-c2cccc(F)c2)CC1	none (no result: Sfp inh, L3MBTL1 block)
CC(=O)Nc1ccc(N/C(=N\S(=O)(=O)c2ccccc2)c2ccccc2)cc1	none (no result: L3MBTL1 block)
Clc1ccc(-c2nnc3sc(-c4ccco4)nn23)c(Cl)c1	none (no result: HP1b chromo inh, JMJD2A Tudor inh, L3MBTL1 block)
COc1cccc(C(=O)N2c3ccc(C)cc3C(C)(c3ccccc3)CC2(C)C)c1 (configuration not stated)	none (no result: Sfp inh, L3MBTL1 block)
COc1ccc2cc(CN(CCc3ccccc3)Cc3nnnn3Cc3ccco3)c(=O)[nH]c2c1	G9a inh inconclusive, BAZ2B inh inconclusive
Cc1cccc(NC(=O)Cn2c(=O)oc3cc(S(=O)(=O)N4CCCCCC4)ccc32)c1	none (no result: Sfp inh, L3MBTL1 block)
Cc1ccc(NC(=S)/C(=C(\[O-])c2ccc(F)cc2)[n+]2ccccc2)cc1	G9a inh 13µM, HP1b chromo inh inconclusive, Sfp inh 45µM, JMJD2A Tudor inh inconclusive, BAZ2B inh inconclusive
N#CC1=C2C=CC=CN2CC1=O	G9a inh 4µM, Sfp inh inconclusive, JMJD2A Tudor inh 8.9µM, BAZ2B inh 50µM
Cc1cc(C(F)(F)F)nn1Cc1n[nH]c(=S)n1-c1cccc(Cl)c1	G9a inh 25.1µM, JMJD2A Tudor inh inconclusive
COc1ccc(S(=O)(=O)N(C(C)=O)c2ccc(OC(C)=O)c3ccccc23)cc1[N+](=O)[O-]	G9a inh 79µM
CC(C)c1ccc(Nc2c(-c3ccc(N4CCOCC4)cc3)nc3ncccn23)cc1	none (no result: Sfp inh, L3MBTL1 block)
CN(C)[C@H]1C(=O)C(C(=O)NCN2CCCC2)=C(O)[C@]2(O)C(=O)C3=C(O)c4c(O)cccc4[C@@](C)(O)[C@H]3C[C@@H]12	G9a inh 7.94µM (no result: HP1b chromo inh, JMJD2A Tudor inh, L3MBTL1 block, BAZ2B inh)
Brc1ccc(C2=N[C@@H](Cc3ccccc3)CO2)cc1	none (no result: HP1b chromo inh, JMJD2A Tudor inh, L3MBTL1 block, BAZ2B inh)
CCOC(=O)c1c(C)sc(-c2c(-c3ccc(OC)c(F)c3)[nH]c3c2c(=O)[nH]c(=O)n3C)c1O	none (no result: Sfp inh, L3MBTL1 block)
O=C(CN1C(=O)NC2(CCCC2)C1=O)c1ccc(Cl)s1	G9a inh 79µM (no result: Sfp inh)
